# Compounds without any hit were thinned out: in the full panel of roughly 83,000, 20% have a hit.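 Percent growth is the endpoint: 0 to 100 indicates growth inhibition (40 means 60% inhibition), 0 means no net growth, and negative values indicate cell death.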 Unmarked numbers belong to inactive results. Calls of active or inactive are those of the source. Rule for the calls: active = growth percent below 10; inactive = the rest.
# Legend:
# Test in all cases: NCI-60 one-dose screen, 48 h (100 = growth as untreated, 0 = no growth, -100 = all killed)
# [1] = system: SK-MEL-2 melanoma; conditions: 10 µM unless noted
# [2] = system: EKVX NSCLC; conditions: 10 µM unless noted
# [3] = system: SN12C renal; conditions: 10 µM unless noted
# [4] = system: UO-31 renal; conditions: 10 µM unless noted
# [5] = system: TK-10 renal; conditions: 10 µM unless noted
# [6] = system: ACHN renal; conditions: 10 µM unless noted
# [7] = system: CAKI-1 renal; conditions: 10 µM unless noted
# [8] = system: CCRF-CEM leukemia; conditions: 10 µM unless noted
# [9] = system: MOLT-4 leukemia; conditions: 10 µM unless noted
# [10] = system: SR leukemia; conditions: 10 µM unless noted
# [11] = system: RPMI-8226 leukemia; conditions: 10 µM unless noted
# [12] = system: OVCAR-8 ovarian; conditions: 10 µM unless noted
# [13] = system: OVCAR-5 ovarian; conditions: 10 µM unless noted
# [14] = system: OVCAR-4 ovarian; conditions: 10 µM unless noted
# [15] = system: SK-OV-3 ovarian; conditions: 10 µM unless noted
# [16] = system: IGROV1 ovarian; conditions: 10 µM unless noted
# [17] = system: OVCAR-3 ovarian; conditions: 10 µM unless noted
# [18] = system: NCI/ADR-RES ovarian; conditions: 10 µM unless noted
# [19] = system: A498 renal; conditions: 10 µM unless noted
# [20] = system: HS 578T breast; conditions: 10 µM
SMILES,growth [1],growth [2],growth [3],growth [4],growth [5],growth [6],growth [7],growth [8],growth [9],growth [10],growth [11],growth [12],growth [13],growth [14],growth [15],growth [16],growth [17],growth [18],growth [19],growth [20]
COc1ccc(-c2cn(-c3cccc(C(=O)/C=C/c4ccc(O)c(OC)c4)c3)c(=O)[nH]2)cc1,30%,40.8%,14.2%,19%,35.6%,-47.8% (active),24.6%,9.57% (active),5.6% (active),7.01% (active),-40.4% (active),11.7%,33%,33.6%,53.6%,-32.8% (active),-1.7% (active),12.7%,–,–
FC1(F)CCN(Cc2c[nH]c3cc(Cl)ccc23)C[C@H]1CCc1ccccc1,76.6%,63%,54.3%,42%,61.6%,62.5%,62.1%,–,–,51.6%,34%,47.7%,80.5%,56.7%,84%,40.8%,54.6%,37.2%,82%,56.6%
C#CC[C@@H]1C[C@]2(C)[C@H]3CC[C@@H]4[C@H]5C(C(=C)C)CC[C@]5(C(=O)NCCCCCCCCN)CC[C@@]4(C)[C@]3(C)CC[C@H]2C(C)(C)[C@H]1OC(C)=O (stereo partly specified),112%,103%,96.3%,75.5%,96.5%,111%,–,-8.23% (active),5.47% (active),-16% (active),0.0796% (active),91.3%,108%,45.9%,124%,85.7%,55.4%,93.8%,95.6%,109%
Cc1[nH]n(C(=O)c2ccncc2)c(=O)c1N=Nc1ccc(O)c(C(=O)O)c1,159%,127%,93.6%,78.9%,83.2%,106%,–,-36.1% (active),87.4%,10.1%,51.5%,115%,123%,109%,108%,94.7%,105%,110%,110%,96.2%
O=C(Nc1cccc(Cl)c1)Nc1cc(C(F)(F)F)ccc1Cl,4.93% (active),16%,-24.4% (active),10.7%,16.9%,2.64% (active),9.58% (active),–,10.1%,–,-14% (active),15.2%,44.2%,11.6%,9.3% (active),14.3%,18.9%,2.25% (active),61.7%,55.9%
O=C1OC(c2ccc(-c3ccccc3)cc2)=C/C1=C/c1c(Cl)cccc1Cl,105%,86%,95.3%,81.1%,88%,105%,–,-14% (active),97.8%,69.6%,84.1%,105%,91.7%,89.8%,96.7%,95.4%,97.1%,99.3%,93.5%,85.6%
CCCCNCCC(O)c1cc2ccc(C(F)(F)F)cc2c2cc(C(F)(F)F)ccc12 (stereo unspecified),-70.1% (active),-54% (active),-75.2% (active),-88.8% (active),-91.8% (active),-82.8% (active),-74.7% (active),–,-58.8% (active),-70.2% (active),-42.8% (active),-77.3% (active),-79.9% (active),–,-34% (active),-60.9% (active),-84.8% (active),-74.5% (active),-6.76% (active),-55.2% (active)
CC(C)OC(=O)c1ccc([N+](=O)[O-])cc1,122%,96%,97.7%,104%,113%,114%,–,103%,113%,102%,98.5%,108%,112%,111%,107%,119%,117%,104%,79.2%,112%
Fc1ccc2c(CN3CCO[C@H](COc4cccc(Cl)c4)C3)c[nH]c2c1,71.1%,74.3%,49.1%,51.4%,22.1%,46.8%,–,38.5%,25.9%,37.3%,12.5%,33.3%,85.8%,71.2%,85.7%,63%,36.7%,47.3%,53.9%,64.8%
Clc1ccc2c(c1)-c1ccccc1C1=NCCN12,-0.581% (active),51.5%,29.1%,10.8%,20.1%,14.1%,29.4%,–,17.1%,8.25% (active),33%,–,41.2%,44.4%,36.9%,24.3%,41.1%,26.3%,10.3%,58.4%
COc1cc(/C=C2\C(=O)Nc3ccc(N(C)C)cc32)cc(OC)c1OC,61.2%,34.4%,25.2%,35.2%,42.3%,41.6%,–,21.9%,36.2%,19.1%,14.3%,–,71.1%,42.1%,45.5%,16.6%,–,0.228% (active),-18.2% (active),-18.2% (active)
Cc1ccc(NC(=O)Cn2nncc2CN2C(=O)CSC2=O)cc1C,102%,91.3%,105%,91.6%,98.8%,100%,–,106%,103%,124%,106%,102%,–,104%,89.7%,111%,102%,96.1%,93.3%,99.2%
COc1cc(-c2n/c(=C\c3c(O)[nH]c4cc(Cl)ccc34)cc3c2=Nc2ccccc2-3)cc(OC)c1OC,72.9%,64.1%,78.4%,74.9%,63%,59.6%,69.1%,–,70.6%,36.8%,84.6%,–,102%,-1.32% (active),59.4%,25.2%,58.1%,84.1%,94.5%,50%
CCCCn1c(-c2ccc(F)cc2)nc2cc(OC)c(OC)cc2c1=O,176%,105%,91.3%,82.2%,75.1%,101%,–,-46% (active),51.1%,34.4%,40.2%,109%,108%,112%,120%,79.4%,106%,93.9%,95.7%,101%
O=C(Nc1ccc2ncnc(Nc3ccc(F)c(Cl)c3)c2c1)c1cccs1,90.7%,44.5%,45.6%,27.8%,32.3%,2.83% (active),–,76.9%,71.9%,11.3%,53%,66.2%,76.1%,47.1%,54%,38.7%,–,60.7%,46%,72.2%
O=C1c2ccccc2C2N1CCC1CCc3ccccc3N12 (stereo unspecified),99.7%,104%,94.8%,55.1%,108%,99.3%,–,105%,101%,114%,105%,101%,92%,–,109%,99.8%,115%,103%,75.5%,99.8%
O=C(NCCNC(=O)c1cc(S(=O)(=O)NCCc2ccccc2)c(O)c(O)c1O)c1cc(S(=O)(=O)NCCc2ccccc2)c(O)c(O)c1O,63%,49.9%,52.3%,46.5%,96.6%,68.6%,–,45%,56.6%,–,79.5%,40.2%,82.3%,62.3%,33.1%,31.5%,19.7%,76.1%,87.3%,52.2%

# — PubChem BioAssay (NCI)
